High-throughput results from PubChem.
MITF TRPM1 inh: reduces MITF-dependent TRPM1 promoter luciferase signal; SK-MEL-5 TRPM1 promoter luciferase, 24 h; inhibition, % at 12.5 µM; 330,000 tested, 0.83% active; AID 488899;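 active = mean inhibition across replicates of 60% or more, whatever share of single replicates reaches that level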
Peg3 promoter: inhibitors of Peg3 promoter | inhibition, % at 20 µM | AID 588405 | HeLa PEG-Prom luciferase reporter, luminescence, overnight | 360,000 tested, 1.7% active;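 active = inhibition of at least 50% at 20 µM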
TROY signal inh: inhibitors of TROY-dependent NF-kB signaling; Q293 LMP1-TROYcd NF-kB luciferase reporter, 4 h; inhibition, % at 10 µM; 360,000 tested, 0.98% active;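 active = compounds whose plate-normalised and pattern-corrected inhibition of the luciferase reporter signal at the single screening dose is 50% or more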
HIF-2a block: inhibitors of HIF-2a | 786-0 RCC cells HIF-2a reporter, luciferase luminescence, overnight | inhibition, % at 18.8 µM | 360,000 tested, 0.72% active | AID 624352;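 active = inhibition of the luminescence signal of 40% or more relative to plate controls, in a single-dose primary screen at 18.75 µM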
TWEAK Fn14 block: blocks TWEAK-Fn14 interaction in a reporter cell assay; inhibition, % at 10 µM; 360,000 tested, 2% active; AID 1159606; TWEAK-stimulated Fn14 reporter cells, luciferase luminescence, 8 h; in the data active = inhibition above about 50%
LMP1 NFkB inh: inhibitors of Epstein-Barr LMP1-induced NF-kappaB reporter; 350,000 tested, 0.69% active; LMP1-induced NF-kappaB luciferase reporter cells, luminescence; inhibition, % at 12.5 µM; in the data active = inhibition above about 41%
Mdm2 MdmX conf: Mdm2/MdmX (human) interaction inhibition, confirmed | shares compounds with HIF-2a block | 740 tested, 99% active | inhibition, % at 8 µM | SaOS-2 split-luciferase Mdm2/MdmX complementation, luminescence | AID 504601;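 active = mean inhibition of the luminescence signal across two replicates at or above 26 percent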
Target sequence (O15151 whole entry, looked up): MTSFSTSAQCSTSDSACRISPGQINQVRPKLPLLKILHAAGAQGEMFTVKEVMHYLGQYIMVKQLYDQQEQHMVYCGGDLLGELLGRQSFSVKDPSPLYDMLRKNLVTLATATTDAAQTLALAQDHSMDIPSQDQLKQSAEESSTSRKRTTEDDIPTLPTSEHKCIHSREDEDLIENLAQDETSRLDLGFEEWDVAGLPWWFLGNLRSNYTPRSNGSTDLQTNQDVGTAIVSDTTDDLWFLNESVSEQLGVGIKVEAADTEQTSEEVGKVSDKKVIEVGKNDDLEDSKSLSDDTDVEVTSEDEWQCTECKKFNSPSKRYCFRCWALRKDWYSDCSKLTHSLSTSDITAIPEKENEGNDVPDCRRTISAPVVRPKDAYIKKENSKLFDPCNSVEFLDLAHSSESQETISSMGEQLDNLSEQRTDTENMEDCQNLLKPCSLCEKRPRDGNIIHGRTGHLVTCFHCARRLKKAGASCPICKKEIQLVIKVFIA
Target sequence (Q00987 whole entry, looked up): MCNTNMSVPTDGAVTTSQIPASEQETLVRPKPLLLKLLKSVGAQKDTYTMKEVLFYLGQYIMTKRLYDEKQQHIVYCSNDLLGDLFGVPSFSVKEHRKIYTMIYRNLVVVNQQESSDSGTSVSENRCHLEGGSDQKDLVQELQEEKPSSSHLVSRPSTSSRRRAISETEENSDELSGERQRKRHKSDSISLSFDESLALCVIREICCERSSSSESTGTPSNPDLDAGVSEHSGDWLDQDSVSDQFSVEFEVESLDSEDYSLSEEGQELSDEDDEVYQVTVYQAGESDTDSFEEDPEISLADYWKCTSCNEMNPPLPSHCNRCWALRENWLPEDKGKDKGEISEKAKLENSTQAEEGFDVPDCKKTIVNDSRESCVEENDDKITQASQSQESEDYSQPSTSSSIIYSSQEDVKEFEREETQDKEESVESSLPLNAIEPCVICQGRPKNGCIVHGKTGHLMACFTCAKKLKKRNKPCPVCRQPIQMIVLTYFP
HIF-2a conf: HIF-2a inhibition, single concentration confirmation; shares compounds with HIF-2a block; 786-0 RCC cells, HIF-2a luciferase reporter luminescence, overnight; inhibition, % at 18.8 µM; 1,800 tested, 56% active;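 active = mean inhibition across four replicates of at least 40 percent at the single tested concentration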
HIF-1a counter: counter-screen for HIF-2a inhibitors: HIF-1a inhibition in MiaPaCa-2 cells; shares compounds with HIF-2a block; MiaPaCa-2 HIF-1a luciferase reporter, desferoxamine, overnight; inhibition, % at 18.8 µM; 1,800 tested, 72% active;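 active = mean inhibition of the reporter signal across four replicates at the single tested dose of 50% or more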
Each line names hits and unclear results; the compound was inactive in the other large screens (follow-up assays come after a bar, where shown). An excerpt weighted towards active compounds, which were near 4% of everything screened.

O=[N+]([O-])c1cc(-c2ncccn2)c([N+](=O)[O-])s1	Peg3 promoter 104, HIF-2a block 91 (no result: MITF TRPM1 inh) | HIF-2a conf 40 | HIF-1a counter 52
O=C(NCc1ccccc1)C(=O)Nc1cccc(C(=O)O)c1	MITF TRPM1 inh 62.8, HIF-2a block 57.6, LMP1 NFkB inh 67.4 | HIF-2a conf 71.4 | HIF-1a counter inactive
O=C(Nc1ccccc1Cl)c1cc(C2CCCN(C(=O)c3cccs3)C2)on1 (stereo not drawn)	none (no result: MITF TRPM1 inh, LMP1 NFkB inh)
O=[N+]([O-])c1c(Nc2ccc(O)cc2)cc(N2CCOCC2)c2nonc12	none
COc1cc(Cl)c(C)cc1NC(=O)CCN1C(=O)NC(C)(C)C1=O	none
CCC(=O)N(Cc1cc(=O)[nH]c2ccccc12)c1ccccc1	none
CCCC[C@@H](CN[C@H](C)CNC)NCC1CCC(C(C)(C)C)CC1 (stereo partly drawn)	none (no result: MITF TRPM1 inh, Peg3 promoter, TROY signal inh, HIF-2a block, TWEAK Fn14 block, LMP1 NFkB inh) | Mdm2 MdmX conf 103
O=C(Cn1nnc(-c2ccc(F)cc2)n1)NC(=O)NC1CCCCC1	none (no result: MITF TRPM1 inh)
CC(=O)OCCCNc1cc(Sc2nc3ccccc3s2)c2nonc2c1[N+](=O)[O-]	Peg3 promoter 105.0 | Mdm2 MdmX conf 103.2
CN(C)CCCNC(=O)C[C@H]1C[C@H](C(=O)N2CCCCC2)[C@@]2(CCc3ccccc3)c3[nH]c4ccc(Cl)cc4c3CCN2C1=O	MITF TRPM1 inh 104.9, Peg3 promoter 95.0, HIF-2a block 81.1 | Mdm2 MdmX conf 103.2 | HIF-2a conf inactive | HIF-1a counter 103.4
C=CCNC(=S)N/N=C/c1cccc([N+](=O)[O-])c1	none
O=C(CCl)N(Cc1ccccc1)c1ccccc1	none | Mdm2 MdmX conf 103
Cc1ccc(C(=O)c2ccc(C)cc2)cc1	none
Cc1ccc(C(=O)C2C(=O)C3CCC2C3)cc1 (stereo not drawn)	HIF-2a block 46, TWEAK Fn14 block 63 (no result: MITF TRPM1 inh, LMP1 NFkB inh) | HIF-2a conf inactive | HIF-1a counter inactive
O=C(O)c1cccc(-c2nnn(Cc3ccccc3Cl)n2)c1	HIF-2a block 65 | HIF-2a conf 63 | HIF-1a counter inactive
N#CCC1(O)C(=O)N(Cc2ccccc2)c2ccccc21 (stereo not drawn)	none (no result: MITF TRPM1 inh, Peg3 promoter, LMP1 NFkB inh)
Nc1nc(-c2ccccc2)nc2nonc12	none (no result: MITF TRPM1 inh)
CCOC(=O)C(=Cc1ccc(OCc2ccc([N+](=O)[O-])cc2)c(OC)c1)C(=O)OCC	Peg3 promoter 58, HIF-2a block 93, TWEAK Fn14 block 58 | HIF-2a conf 98 | HIF-1a counter 108
CC(O)CC(=O)OC[C@]12CC[C@H]3[C@@](C)(CC[C@H]4C(C)(C)CCC[C@]34C)[C@@H]1CC(C1=CC(=O)OC1O)O2 (stereo partly drawn)	Peg3 promoter 99, TROY signal inh 89, HIF-2a block 93, TWEAK Fn14 block 106 (no result: MITF TRPM1 inh, LMP1 NFkB inh) | HIF-2a conf 96 | HIF-1a counter 107
Cc1ccc(C(=O)N/C(=C\c2ccco2)C(=O)NCCN2CCOCC2)cc1C	none
C=C1C(=O)C=C[C@]2(C)C[C@@H]3OC(=O)[C@](C)(O)[C@H]3C[C@@H]12	Peg3 promoter 91, HIF-2a block 40, TWEAK Fn14 block 55 (no result: MITF TRPM1 inh) | HIF-2a conf inactive | HIF-1a counter 98
COC(C)(C)[C@@H](O)COc1c2ccoc2cc2oc(=O)ccc12	none
O=S(=O)(CC(CN1CCOCC1)N1CCOCC1)c1ccccc1 (stereo not drawn)	none
O=C(CSc1nnc(-c2ccccc2)o1)c1nnc(-c2ccccc2)o1	none
NS(=O)(=O)c1ccc(N/N=C2/CCCCC2C2CCCCC2)c([N+](=O)[O-])c1 (stereo not drawn)	HIF-2a block 55 | HIF-2a conf inactive | HIF-1a counter 104
Cc1nc2cc(-c3ccc(Cl)cc3)nn2c(C)c1CCC(=O)NCc1ccco1	HIF-2a block 81 | HIF-2a conf 87 | HIF-1a counter inactive
COc1ccc(NC(=O)c2cccc(N3C(=O)c4cccc([N+](=O)[O-])c4C3=O)c2)cc1	none
COCCNC(=O)CCc1c(C)nc2c(c(C)nn2-c2ccc(C)cc2)c1C	none
CCOC(=O)NC(=O)COC(=O)CCCSc1nc2ccccc2s1	HIF-2a block 59, TWEAK Fn14 block 54 | HIF-2a conf 76 | HIF-1a counter inactive
COc1ccc(-c2cc(C(F)(F)F)nc(S(C)(=O)=O)n2)cc1	MITF TRPM1 inh 61, Peg3 promoter 100, HIF-2a block 89, TWEAK Fn14 block 53 | Mdm2 MdmX conf 102 | HIF-2a conf inactive | HIF-1a counter 103
NC(=O)NC(=O)COC(=O)CCCSc1nc2ccccc2s1	HIF-2a block 71, TWEAK Fn14 block 61 | HIF-2a conf 83 | HIF-1a counter 62
CCOC(=O)C1=C(O)/C(=C/c2cn(CC(=O)NCC3CCCO3)c3ccccc23)SC1=Nc1ccc(C)cc1 (stereo not drawn)	MITF TRPM1 inh 88, Peg3 promoter 59 | Mdm2 MdmX conf 86
O=C(Nc1ccc(Cl)cc1)c1nc[nH]c1C(=O)NCCN(CCNC(=O)c1[nH]cnc1C(=O)Nc1ccc(Cl)cc1)CCNC(=O)c1[nH]cnc1C(=O)Nc1ccc(Cl)cc1	Peg3 promoter 100.9 | Mdm2 MdmX conf 100.2
O=C(NCCc1ccccc1)C(c1cccs1)N(C(=O)CCl)c1ccc(Cl)cc1 (stereo not drawn)	MITF TRPM1 inh 86, Peg3 promoter 109, HIF-2a block 92, TWEAK Fn14 block 64 | Mdm2 MdmX conf 103 | HIF-2a conf 97 | HIF-1a counter 108
CN(C)CCCNC(=O)c1ccc(-c2nc(-c3ccc(Cl)cc3)cs2)cc1	MITF TRPM1 inh 83, Peg3 promoter 103, HIF-2a block 88 | HIF-2a conf inactive | HIF-1a counter 106
CCNC(=O)C1(C)CCN(C(=O)c2cccs2)C1 (stereo not drawn)	none (no result: MITF TRPM1 inh, LMP1 NFkB inh)
CCOC(=O)CCc1ccc(NC(=O)/C=C/c2ccc([N+](=O)[O-])o2)cc1	MITF TRPM1 inh inconclusive, HIF-2a block 91, TWEAK Fn14 block 77 | HIF-2a conf 54 | HIF-1a counter 107
COc1ccc(-c2ccc(CN3C(C(C)C)C(=O)N(Cc4cn(CCC5OCCO5)nn4)CCS3(=O)=O)cc2)cc1OC (stereo not drawn)	none (no result: MITF TRPM1 inh)
COc1ccc(NC(=O)CCS(=O)(=O)c2ccccc2Cl)cc1S(=O)(=O)Nc1ccc(Cl)cc1	HIF-2a block 43.8 | HIF-2a conf inactive | HIF-1a counter 67.7
Cc1[nH]nc2c1C(c1cc(Br)cs1)C(C#N)=C(N)O2 (stereo not drawn)	HIF-2a block 43, TWEAK Fn14 block 61 | HIF-2a conf 40 | HIF-1a counter 92
